Results filed as inconclusive are left out. A call without a number means that no potency is given here. Calls of active or inactive are those of the source. Calls come from the whole dose curve; as a rule, active = well fitted curve in the direction sought with a large enough effect in the repeat runs; inconclusive = weak or mixed curves; inactive = no such curve, though single readings can be large; an effect the other way counts as inactive or inconclusive.
Experiments:
[1] = A CellTox Green Cytotoxicity Assay to monitor cytotoxicity in HEK293 cells - 24 hour (AID 1224875); note: nearly all actives have a fitted effect of over 45% in size; note: potency is the fitted concentration of half-maximal effect
Summary of the method: (§1)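 Seeding of HEK293 cells together with cytotoxicity dye preceded a 5 h incubation at 37 C/5% CO2. Test compounds in DMSO were then added and fluorescence monitored across 40 h.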

[2] = qHTS RealTime-Glo MT Cell Viability Assay in HepG2 cells - 32 hour (AID 1224877); note: nearly all actives have a fitted effect of over 55% in size; note: potency is the fitted concentration of half-maximal effect
Summary of the method: (§2)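 qHTS, HepG2, 600 cells/well, RealTime-Glo (NanoLuc + prosubstrate) added with cells; 5 h preincubation; DMSO compound addition; 37 C; luminescence at 0/8/16/24/32/40 h.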

[3] = qHTS RealTime-Glo MT Cell Viability Assay in HEK293 cells - 0 hour (AID 1224880); note: top concentration of the series differs between compounds; nearly all actives have a fitted effect of over 45% in size
Summary of the method: (§3)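 Tox21 screen in HEK293 using RealTime-Glo MT chemistry, with cells and reagent co-dispensed. Luminescence proportional to viable cell number was captured at intervals during 40 h compound exposure at 37 C.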

[4] = A CellTox Green Cytotoxicity Assay to monitor cytotoxicity in HEK293 cells - 32 hour (AID 1224881); note: nearly all actives have a fitted effect of over 40% in size; note: potency is the fitted concentration of half-maximal effect
Summary of the method: as §1

[5] = A CellTox Green Cytotoxicity Assay to monitor cytotoxicity in HepG2 cells - 0 hour (AID 1224882); note: nearly all actives have a fitted effect of over 35% in size
Summary of the method: (§4)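 Nonlytic assay: viable cells exclude the dye, so fluorescence scales with cell death. HepG2 at 600 cells/well, compounds added after 5 h, signal read across 40 h.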

[6] = A CellTox Green Cytotoxicity Assay to monitor cytotoxicity in HEK293 cells - 8 hour (AID 1224884); note: nearly all actives have a fitted effect of over 35% in size
Summary of the method: as §1

[7] = qHTS RealTime-Glo MT Cell Viability Assay in HepG2 cells - 16 hour (AID 1224885); note: nearly all actives have a fitted effect of over 50% in size; note: potency is the fitted concentration of half-maximal effect
Summary of the method: as §2

[8] = A CellTox Green Cytotoxicity Assay to monitor cytotoxicity in HEK293 cells - 16 hour (AID 1224888); note: nearly all actives have a fitted effect of over 35% in size
Summary of the method: as §1

[9] = qHTS RealTime-Glo MT Cell Viability Assay in HepG2 cells - 0 hour (AID 1224889); note: nearly all actives have a fitted effect of over 50% in size
Summary of the method: as §2

[10] = A CellTox Green Cytotoxicity Assay to monitor cytotoxicity in HepG2 cells - 8 hour (AID 1224890); note: nearly all actives have a fitted effect of over 45% in size; note: potency is the fitted concentration of half-maximal effect
Summary of the method: as §4

[11] = qHTS assay to identify small molecule antagonists of the estrogen receptor alpha (ER-alpha) signaling pathway using the BG1 cell line in the presence of 0.1 nM 17-beta-estradiol - cell viability counter screen (AID 1259241); note: nearly all actives have a fitted effect of over 40% in size
Summary of the method: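 Estradiol-stimulated (0.1 nM) VM7Luc4E2 cells exposed to compounds 22 hr; viability measured by fluorescence of cleaved CellTiter-Fluor substrate after 30 min.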

[12] = biological target: Estrogen receptor (Homo sapiens) (UniProt P03372); test: qHTS assay to identify small molecule antagonists of the estrogen receptor alpha (ER-alpha) signaling pathway using the BG1 cell line in the presence of 0.1 nM 17-beta-estradiol (AID 1259244); note: nearly all actives have a fitted effect of over 50% in size; note: potency is the fitted concentration of half-maximal effect
Summary of the method: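 VM7Luc4E2; 4xERE-luciferase; 0.1 nM E2 final; 22 h co-incubation, 37C; ONE-Glo luminescence after 30 min at room temperature.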

[13] = qHTS RealTime-Glo MT Cell Viability Assay in HEK293 cells - 24 hour (AID 1224886); note: nearly all actives have a fitted effect of over 50% in size; note: potency is the fitted concentration of half-maximal effect
Summary of the method: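 Assay medium contained NanoLuc luciferase plus cell-permeant prosubstrate, added with HEK293 cells at 600 cells/well. After 5 h at 37 C/5% CO2 compounds were added; plates stayed at 37 C for 40 h with serial luminescence reads.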

[14] = qHTS RealTime-Glo MT Cell Viability Assay in HEK293 cells - 8 hour (AID 1224887); note: nearly all actives have a fitted effect of over 50% in size; note: potency is the fitted concentration of half-maximal effect
Summary of the method: as §3

[15] = qHTS assay to identify small molecule antagonists of the androgen receptor (AR) signaling pathway using the MDA cell line in the presence of 0.5 nM R1881 - cell viability counter screen (AID 1259242); note: nearly all actives have a fitted effect of over 45% in size; note: potency is the fitted concentration of half-maximal effect
Summary of the method: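 R1881 at 0.5 nM final stimulated MDA-kb2 cells during 16 hr compound treatment at 37C. Cytotoxicity read: CellTiter-Fluor fluorescence after 30 min.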

[16] = biological target: Androgen receptor (Homo sapiens) (UniProt P10275); test: qHTS assay to identify small molecule antagonists of the androgen receptor (AR) signaling pathway using the MDA cell line in the presence of 0.5 nM R1881 (AID 1259243); note: nearly all actives have a fitted effect of over 50% in size; note: potency is the fitted concentration of half-maximal effect
Summary of the method: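 We exposed MDA-kb2 cells to compounds under 0.5 nM R1881 stimulation for 16 hr at 37C and quantified MMTV-driven luciferase by luminescence.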

[17] = A CellTox Green Cytotoxicity Assay to monitor cytotoxicity in HepG2 cells - 16 hour (AID 1224876); note: nearly all actives have a fitted effect of over 45% in size; note: potency is the fitted concentration of half-maximal effect
Summary of the method: as §4

[18] = A CellTox Green Cytotoxicity Assay to monitor cytotoxicity in HepG2 cells - 24 hour (AID 1224878); note: nearly all actives have a fitted effect of over 45% in size; note: potency is the fitted concentration of half-maximal effect
Summary of the method: as §4

[19] = A CellTox Green Cytotoxicity Assay to monitor cytotoxicity in HepG2 cells - 40 hour (AID 1224879); note: nearly all actives have a fitted effect of over 40% in size; note: potency is the fitted concentration of half-maximal effect
Summary of the method: as §4

[20] = A CellTox Green Cytotoxicity Assay to monitor cytotoxicity in HepG2 cells - 32 hour (AID 1224883); note: nearly all actives have a fitted effect of over 50% in size; note: potency is the fitted concentration of half-maximal effect
Summary of the method: as §4

Chain of Estrogen receptor (Homo sapiens) (P03372 whole entry, looked up): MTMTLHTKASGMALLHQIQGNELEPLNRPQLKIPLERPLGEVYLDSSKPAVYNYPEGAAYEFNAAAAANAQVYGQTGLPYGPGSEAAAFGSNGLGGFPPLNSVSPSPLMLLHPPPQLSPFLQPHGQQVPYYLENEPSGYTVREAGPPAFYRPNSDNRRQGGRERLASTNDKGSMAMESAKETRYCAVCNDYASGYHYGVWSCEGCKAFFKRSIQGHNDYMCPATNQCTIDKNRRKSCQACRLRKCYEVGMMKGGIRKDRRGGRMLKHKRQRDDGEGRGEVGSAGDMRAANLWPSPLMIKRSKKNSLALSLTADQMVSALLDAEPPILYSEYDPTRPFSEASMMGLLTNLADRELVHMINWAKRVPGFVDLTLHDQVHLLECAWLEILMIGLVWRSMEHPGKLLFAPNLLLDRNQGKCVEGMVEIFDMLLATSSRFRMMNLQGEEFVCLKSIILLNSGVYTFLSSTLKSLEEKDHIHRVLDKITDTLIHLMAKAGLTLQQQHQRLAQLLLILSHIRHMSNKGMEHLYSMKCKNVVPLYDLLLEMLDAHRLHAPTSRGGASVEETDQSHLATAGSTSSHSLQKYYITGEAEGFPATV
Chain of Androgen receptor (Homo sapiens) (P10275 whole entry, looked up): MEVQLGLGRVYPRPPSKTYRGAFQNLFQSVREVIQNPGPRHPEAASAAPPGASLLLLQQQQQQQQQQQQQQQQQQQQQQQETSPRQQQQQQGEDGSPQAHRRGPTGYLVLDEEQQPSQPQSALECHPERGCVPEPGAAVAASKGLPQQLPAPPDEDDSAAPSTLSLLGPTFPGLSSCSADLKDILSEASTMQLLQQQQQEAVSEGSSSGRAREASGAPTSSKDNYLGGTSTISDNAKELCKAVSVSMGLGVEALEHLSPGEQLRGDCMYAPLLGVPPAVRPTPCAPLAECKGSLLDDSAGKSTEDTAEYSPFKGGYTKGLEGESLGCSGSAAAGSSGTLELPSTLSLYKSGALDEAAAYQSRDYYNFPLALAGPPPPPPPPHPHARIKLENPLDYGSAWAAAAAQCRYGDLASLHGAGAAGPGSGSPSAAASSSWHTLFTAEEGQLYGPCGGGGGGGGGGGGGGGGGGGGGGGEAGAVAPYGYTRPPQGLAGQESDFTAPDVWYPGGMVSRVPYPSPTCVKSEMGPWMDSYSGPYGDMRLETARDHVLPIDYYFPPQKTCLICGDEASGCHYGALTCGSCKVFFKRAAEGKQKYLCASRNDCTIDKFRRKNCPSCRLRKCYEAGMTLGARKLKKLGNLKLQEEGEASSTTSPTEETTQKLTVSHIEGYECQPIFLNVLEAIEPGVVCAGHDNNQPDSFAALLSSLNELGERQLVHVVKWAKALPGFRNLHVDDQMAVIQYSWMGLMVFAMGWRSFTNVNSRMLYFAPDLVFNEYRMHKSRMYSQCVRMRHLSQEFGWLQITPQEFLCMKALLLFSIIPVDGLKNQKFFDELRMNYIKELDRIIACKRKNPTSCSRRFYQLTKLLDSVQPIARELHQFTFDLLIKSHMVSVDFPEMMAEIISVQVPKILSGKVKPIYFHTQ

| SMILES | Potency [1] | Potency [2] | Potency [3] | Potency [4] | Potency [5] | Potency [6] | Potency [7] | Potency [8] | Potency [9] | Potency [10] | Potency [11] | Potency [12] | Potency [13] | Potency [14] | Potency [15] | Potency [16] | Potency [17] | Potency [18] | Potency [19] | Potency [20] |
| --- | --- | --- | --- | --- | --- | --- | --- | --- | --- | --- | --- | --- | --- | --- | --- | --- | --- | --- | --- | --- |
| O=S(=O)(c1ccc(OCc2ccccc2)cc1)c1ccccc1O | inactive | inactive | inactive | inactive | inactive | inactive | inactive | inactive | inactive | inactive | inactive | 27.3 µM (active) |  |  |  |  |  |  |  |  |
| CCCCCCCCCCCCCCCCC(C(=O)O)C(O)(CC(=O)O)C(=O)O (stereo not drawn) | inactive | inactive | inactive | inactive | inactive | inactive | inactive | inactive | inactive | inactive | inactive | inactive | inactive | inactive | inactive | inactive |  |  |  |  |
| Cc1c[nH]c(=O)[nH]c1=O | inactive | inactive | inactive | inactive | inactive | inactive | inactive | inactive | inactive | inactive | inactive | inactive | inactive | inactive |  | inactive |  |  |  |  |
| O=C1C=CC(=O)N1c1cccc(N2C(=O)C=CC2=O)c1 |  | 15.5 µM (active) | inactive |  | inactive | inactive | 15.5 µM (active) |  | inactive | 17.4 µM (active) |  | 61.1 µM (active) | 11 µM (active) | 19.5 µM (active) | 61.1 µM (active) | 61.1 µM (active) | 13.8 µM (active) | 12.3 µM (active) | 12.3 µM (active) | 11 µM (active) |
| CCCCCCCC1CCC(=O)O1 (stereo not drawn) |  |  | inactive |  |  |  |  |  |  |  |  |  |  |  |  |  |  |  |  |  |
| CC(C)=NNC(N)=S | inactive | inactive | inactive | inactive |  | inactive | inactive | inactive | inactive |  |  | inactive | inactive | inactive |  |  |  | inactive |  | inactive |
| O=C(Cl)c1ccc(Cl)cc1Cl |  |  | inactive |  | inactive |  |  |  | inactive | inactive | inactive | inactive |  | inactive | inactive |  |  |  | 54.9 µM (active) | 54.9 µM (active) |
| CCCCCCCCOC(=O)c1cc(O)c(O)c(O)c1 |  | 19.5 µM (active) | inactive |  | inactive | inactive | 19.5 µM (active) |  | inactive |  |  | 24.3 µM (active) | 11 µM (active) | 5.49 µM (active) |  |  |  |  | 24.5 µM (active) | 43.6 µM (active) |
| CCOc1ccc([N+](=O)[O-])cc1 | 44.3 µM (active) | inactive | inactive | 44.3 µM (active) | inactive |  | inactive |  | inactive | inactive | inactive | inactive |  |  | inactive |  |  |  |  |  |
| C1=CCCC1 |  | inactive |  |  | inactive |  | inactive |  | inactive | inactive | inactive | inactive |  |  | inactive | inactive | inactive | inactive | inactive | inactive |
| Cc1ccc(Cl)c(N)c1Cl |  |  | inactive |  | inactive | inactive | inactive | inactive | inactive | inactive | inactive |  | inactive | inactive |  |  | inactive |  |  |  |
| N#Cc1nc(Cl)c(Cl)c(Cl)c1Cl |  | 19.5 µM (active) | inactive |  |  | inactive | 21.9 µM (active) |  | inactive | inactive |  |  | 1.95 µM (active) |  | 54.5 µM (active) | 4.86 µM (active) | 49 µM (active) | 49 µM (active) | 24.5 µM (active) | 27.5 µM (active) |
| COc1ccc2ccccc2c1 |  |  | inactive |  |  |  |  |  |  |  |  |  |  |  |  |  |  |  |  |  |
| O=C(CCCCCCCCc1cccnc1)N1CCC(C=C(c2ccccc2)c2ccccc2)CC1 | inactive |  | inactive | inactive | inactive | inactive | 49 µM (active) | inactive | inactive | inactive | inactive |  | 21.9 µM (active) | 21.9 µM (active) |  | 27.3 µM (active) | inactive |  |  | inactive |
| CS(=O)(=O)c1ccc([C@@H](CC2CCCC2)C(=O)Nc2cnccn2)cc1Cl |  |  | inactive |  |  |  |  |  |  |  |  |  |  |  |  |  |  |  |  |  |
| Clc1nc(C(Cl)(Cl)Cl)c(Cl)c(Cl)c1Cl |  |  | inactive |  | inactive |  |  |  | inactive | inactive | inactive | inactive | inactive |  | 30.6 µM (active) |  | inactive | 43.6 µM (active) | 43.6 µM (active) | 43.6 µM (active) |
| O=C(CCN1CCC(c2ccccc2)C1)c1ccc2c(c1)OCCO2 (stereo not drawn) | inactive |  | inactive |  | inactive | inactive |  | inactive | inactive | inactive | inactive | inactive |  | inactive |  |  | inactive |  | 26.8 µM (active) | 26.8 µM (active) |
| CCCCCCCC/C=C\CCCCCCCC(=O)N(CCO)CCO |  | inactive | inactive |  |  | inactive | inactive |  | inactive | inactive | inactive | 30.5 µM (active) | 43.5 µM (active) | 43.5 µM (active) | inactive |  | inactive |  |  |  |
| CCCC(=O)c1cc(O)c(O)cc1O | inactive | inactive | inactive | inactive |  | inactive | inactive | inactive | inactive | inactive |  | inactive |  | inactive |  | inactive |  |  | inactive |  |
| O=C(Nc1ccccc1)c1cc(Cl)ccc1O | inactive |  | inactive | inactive | inactive |  | inactive | inactive | inactive | inactive |  | 12.2 µM (active) |  | inactive | 17.2 µM (active) |  | inactive |  | 49 µM (active) | 49 µM (active) |
